Inconclusive results are not listed. A call without a number means that no potency is given here. Active and inactive are the calls of the source. Calls come from the whole dose curve; as a rule, active = well fitted inhibition curve with a large enough effect; inconclusive = small, poorly fitted or top-dose-only effect, or effect the other way; inactive = no such curve, though single readings can be large or run the other way.
assay: DHR3 selectivity assay for inhibitors of ROR gamma transcriptional activity; settings: Drosophila S2 Gal4-DHR3 UAS-luciferase, 20 h; series mostly up to 92.2 µM
Excerpt: NIH Molecular Libraries Probe Production Network [MLPCN] NIH Chemical Genomics Center [NCGC] MLPCN Grant: R03 DA026211-01 Assay Provider: Dan Littman, New York University Assay Overview: The retinoic acid-related orphan receptor (ROR) gamma is a transcription factor that has a central role in the differentiation of Th17 cells, a subset of T helper cells that secrete the inflammatory cytokines IL-17A, IL-17F, and IL-22. Th17 cells have been implicated in graft versus host disease, autoimmune disease and asthma. RORgamma is induced in naive T helper cells in the presence of TGF-beta combined with IL-6, IL-21, or IL-23, and thereafter directs the expression of the Th17 lineage cytokines. To identify […] inhibitors, a Drosophila Schneider cell line was stably transfected with two vectors: a gene expressing a fusion of the Gal4 DNA binding domain and the transactivation domain of the Drosophila Hormone Receptor 3 (DHR3), under the control of the metallothionine promoter and a Photinus luciferase reporter regulated by the Gal4 binding site enhancer, UAS. […] Small molecule inhibitors that inhibit components common to the RORgamma and DHR3 assays, such as proteins that interact with general nuclear hormone receptors, will be active in both assays and thus scored as nonselective.
Assay Protocol Summary: For screening, 600 cells in 4 uL/well were dispensed into white solid 1536-well plates (Grenier) using a solenoid-based dispenser. Following transfer of 23 nL compound or DMSO vehicle by a pin tool, the plates were incubated 1 hr at ambient temperature, and 1 uL/well copper sulfate (700 uM final concentration) was added. The plates were centrifuged 15 s at 1000 RPM and incubated 20 hr at ambient temperature. After addition of 1.5 uL Photinus luciferase detection reagent, the plates were incubated 10 min at ambient temperature and then read by an ViewLux (Perkin Elmer) to detect luminescence.
Potency is the fitted concentration of half-maximal effect.

Row | Compound | Potency | activity change, negative = inhibition
1 | COCC1CCCN(C(=O)CC(c2ccc3c(c2)OCO3)c2c(O)cc(OC)cc2OC)C1 (stereo not given) | inactive | 
2 | COc1cc(O)c(C(CC(=O)N2CCC(c3ccccc3)CC2)c2ccc3c(c2)OCO3)c(OC)c1 (stereo not given) | inactive | 
3 | CCC1CCCN(C(=O)CC(c2ccc3c(c2)OCO3)c2c(O)cc(OC)cc2OC)C1 (stereo not given) | inactive | 
4 | CC1CCCN(C(=O)CC(c2ccc3c(c2)OCO3)c2cc(C(C)C)ccc2O)C1 (stereo not given) | inactive | 
5 | CC1CCCN(C(=O)CC(c2ccc3c(c2)OCO3)c2cc(-c3ccccc3)ccc2O)C1 (stereo not given) | inactive | 
6 | CCC1(CC)CCN(C(=O)CC(c2ccc3c(c2)OCO3)c2c(O)cc(OC)cc2OC)C1 (stereo not given) | inactive | 
7 | COc1cc(O)c(C(CC(=O)N2CCCC(C)C2)c2ccccc2OC)c(OC)c1 (stereo not given) | inactive | 
8 | CC1CCCN(C(=O)CC(c2ccc3c(c2)OCO3)c2ccc3ccccc3c2O)C1 (stereo not given) | inactive | 
9 | COC(=O)Cn1c(CN2CCc3ccccc3C2)nc2c1c(=O)n(C)c(=O)n2C | 8120 nM (active) | 
10 | O=C(CCCN1C(=O)/C(=C/c2ccccc2Cl)SC1=S)Nc1cccnc1 | 645 nM (active) | 
11 | COc1ccc(C(CC(=O)N2CCCC(C)C2)c2c(O)cc(OC)cc2OC)c(OC)c1 (stereo not given) | inactive | 
12 | COc1cc(OC)c(C(CC(=O)N2CCCC(C)C2)c2ccc3c(c2)OCO3)c(OC)c1 (stereo not given) | inactive | 
13 | Cc1ccc(C(C)C)c(C(CC(=O)N2CCCC(C)C2)c2ccc3c(c2)OCO3)c1O (stereo not given) | inactive | 
14 | CCOc1ccc(-c2cc(CCCC(=O)NCc3cccnc3)no2)cc1 | 812 nM (active) | 
15 | COc1cc(O)c(C(CC(=O)N(C)c2cccc(C)c2)c2ccc3c(c2)OCO3)c(OC)c1 (stereo not given) | inactive | 
16 | Cc1ccc(Sc2cncc3sc(C(N)=O)cc23)cc1 | 102 nM (active) | 
17 | COc1ccc(C(=O)/C=C/c2ccc(OC)cc2OC)c(O)c1 | 645 nM (active) | 
18 | C[C@@H]1[C@H](C)CC[C@]2(C(=O)O)CC[C@]3(C)C(=CC[C@@H]4[C@@]5(C)CC[C@H](O)C(C)(C)[C@H]5CC[C@]43C)[C@@H]12 | 18200 nM (active) | 
19 | COc1cc(OC)c(C(CC(=O)N2CCCC(C)C2)c2ccc3c(c2)OCO3)c(OCc2ccccc2)c1 (stereo not given) | 14400 nM (active) | 
20 | COc1cc(O)c(C(CC(=O)N2CCCC(C)C2)c2ccc3c(c2)OCO3)c(OC)c1 (stereo not given) | inactive | 

Row | Compound | Potency | activity change, negative = inhibition
21 | COc1cc(O)c(C(CC(=O)N2CCCC(C)(C)C2)c2ccc3c(c2)OCO3)c(OC)c1 (stereo not given) | inactive | 
22 | COc1cc(O)c(C(CC(=O)N2CCCC(C#N)C2)c2ccc3c(c2)OCO3)c(OC)c1 (stereo not given) | inactive | 
23 | Cc1ccc(C)c(C(CC(=O)N2CCCC(C)C2)c2ccc3c(c2)OCO3)c1O (stereo not given) | inactive | 
24 | COc1cc(O)c(C(CC(=O)N2CCCC(C)C2)c2ccc3ccccc3c2)c(OC)c1 (stereo not given) | inactive | 
25 | COc1cc(O)c(C(CC(=O)N2CCCC(c3nc4ccccc4o3)C2)c2ccc3c(c2)OCO3)c(OC)c1 (stereo not given) | inactive | 
26 | COc1ccccc1CNC(=O)[C@@H](NC(=O)C1CCN(C(=O)[C@@H]2CCCN2C(=O)OC(C)(C)C)CC1)C(C)C | inactive | 
27 | COc1cc(O)c(C(CC(=O)NCc2ccccc2)c2ccc3c(c2)OCO3)c(OC)c1 (stereo not given) | inactive | 
28 | CCOC(=O)C1CCN(CC(=O)Nc2cc(C)nn2-c2nc3ccccc3s2)CC1 | 7240 nM (active) | 
29 | CCOc1ncccc1C(=O)OCC(=O)Nc1ccc(-c2nc3ccc(C)cc3s2)cc1 | 363 nM (active) | 
30 | COc1cc(O)c(C(CC(=O)N2CCCC(C)C2)c2ccccc2C)c(OC)c1 (stereo not given) | inactive | 
31 | CC1=C(\C=C/C(C)=C/C=C\C(C)=C\C(=O)O)C(C)(C)CCC1 |  | -6.6% [at 20 µM] (inactive)
32 | COc1cc(O)c(C(CC(=O)N2CCCC(CN3CCCCC3)C2)c2ccc3c(c2)OCO3)c(OC)c1 (stereo not given) | inactive | 
33 | COc1cc(O)c(C(CC(=O)N2CCC(C)CC2)c2ccc(OC)c(OC)c2)c(OC)c1 (stereo not given) | inactive | 
34 | COc1ccccc1C(CC(=O)N1CCCC(C)C1)c1ccccc1 (stereo not given) | inactive | 
35 | COc1cc(O)c(C(CC(=O)NC2CCCc3ccccc32)c2ccc3c(c2)OCO3)c(OC)c1 (stereo not given) | inactive | 
36 | COc1ccc(C(CC(=O)Nc2ccc(F)cc2)c2ccccc2)cc1 (stereo not given) | inactive | 
37 | CCOC(=O)c1sc(NC(=O)c2cc3c(s2)CCC(C)C3)nc1C (stereo not given) | 51.2 nM (active) | 
38 | COc1cc(O)c(C(CC(=O)N2CCCC(C(F)(F)F)C2)c2ccc3c(c2)OCO3)c(OC)c1 (stereo not given) | inactive | 
39 | CCNC(=O)CCc1nc(-c2ccc(C(C)(C)C)cc2)no1 | 115 nM (active) | 
40 | CCOC(=O)Cn1c(CN2CCc3ccccc3C2)nc2c1c(=O)n(C)c(=O)n2C | 6450 nM (active) | 
